Results reported in PubChem BioAssay AID1850 (Southern Research Specialized Biocontainment Screening …, 2009).
Values joined by “and” are separate entries in the source; they are usually repeats but may differ in a detail not shown here. Equal values may be shown once. The whole screen tested about 310,000 compounds, of which about 1,000 (0.32%) were called active. Only a sample is shown. Results with a measured potency or affinity are listed apart. Unmarked numbers belong to inactive results. The rule behind the calls is not given here.

Assay: Inhibition of PhoP regulon, Salmonella typhi GFP reporter cells, confirmation, 4 h (AID 1850);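 note: 0% = induced wells with vehicle and 100% = uninduced wells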
Conditions: Salmonella Typhi PhoP-promoter GFP reporter, fluorescence, at 50 µM, hits give high values

Compound | inhibition
CCOC(=O)N/N=C/c1ccccc1OCc1ccc(Cl)cc1 | 2.12%
O=c1[nH]c(C2CCCN(S(=O)(=O)c3ccccc3F)C2)nc2c1nnn2Cc1ccccc1Cl (stereo not drawn) | 0.52%
CCN(CC)CC(=O)Nn1c(C)nc2c(ncn2-c2ccccc2)c1=O | 2.92%
CCCN(CCC)CC(=O)NCC1(c2ccccc2)CCOCC1 | 5.98%
CCOc1ccccc1NC(=O)c1cc(-c2cc(OC)c(OC)c(OC)c2)nc2ccccc12 | 6.2%
CC(=O)Nc1ccc(NC(=O)[C@H](C)NC(=O)c2ccco2)cc1 | 2.64%
CCOC(=O)c1oc2ccccc2c1COC(=O)CNC(=O)c1ccccc1OC | -8.98%
CCOc1ccc(-c2noc(CCC(=O)NC3CCCCC3)n2)cc1OC | -7.76%
Fc1cccc(Nc2nc(Cl)nc(Cl)n2)c1 | -6.69%
COc1ccc(C)cc1Nc1nc(N)c2ccccc2n1 | 2.42%
NNc1nc(Nc2ccccc2)nc(Nc2ccccc2)n1 | -2.45%
COc1cc2nc(Nc3cccc(F)c3)nc(N)c2cc1OC | -16.8%
CC(=O)c1ccc(OCC(O)CN2CCN(c3ccc(F)cc3)CC2)cc1 (stereo not drawn) | 9.79%
C[C@H]1CN=C(N(C)C)N1CCCC1CCCCC1 | -3.79%
CCOC(=O)N1CCN(CCC(=O)Nc2ccc(Br)cc2)CC1 | -11.9%
CCOC(=O)N1CCN(CCC(=O)Nc2cccc(Br)c2)CC1 | -10.1% and 1.14%
O=C(CCN1CCOCC1)c1ccc(Cl)cc1 | 5.47%
CCOC(=O)N1CCN(CCC(=O)c2ccc(OC)cc2)CC1 | 19.1%
CCOC(=O)n1cc(-c2cnc(CNC(=O)C(C)(c3ccccc3)c3ccccc3)o2)c2ccccc21 | -3.78%
Cc1ccc(C(=O)NCC(=O)Nc2cccc(C(F)(F)F)c2)cc1 | 7%
CCCN1CCN(CCCNC(=S)Nc2ccc3nc(N4CCN(CC)CC4)cc(C)c3c2)CC1 | 2.52%
Cn1cc(P(=S)(N2CCOCC2)N2CCOCC2)cc1P(=S)(N1CCOCC1)N1CCOCC1 | -5.57%
CN(C)S(=O)(=O)c1ccc(S(=O)(=O)N(CC(=O)Nc2ccccc2)CC2CCCO2)cc1 (stereo not drawn) | 9.84%
CC1CCCN(C(=O)COC(=O)Cc2c(F)cccc2Cl)C1 (stereo not drawn) | 8.14%
Clc1ccc2c(c1)CCc1cccnc1C2=C1CCNCC1 | 9.72%

Compound | inhibition
CN1CCC(=C2c3ccccc3CC(=O)c3sccc32)CC1 | -11.1% and 6.89% and 11.9%
C[N+]1(C)CCC(=C2c3ccccc3CC(=O)c3sccc32)CC1 | -5.91%
CN1CCC(=C2c3ccccc3CCc3sccc32)CC1 | 4.53%
COc1ccccc1CNC(=O)c1ccc(N2CCOCC2)c([N+](=O)[O-])c1 | 3.84%
O=C(O)c1ccccc1C(=O)Nc1ccc(Oc2ccc3ccccc3c2)cc1 | -5.98%
O=S(=O)(Nc1ccc(-n2cnnn2)cc1)c1ccc(F)c(F)c1F | -6.29%
Cc1cc(NCCN2CCOCC2)c2ccc3ccccc3c2n1 | 0.49%
COc1ccc2nc(C)cc(NCCN3CCOCC3)c2c1 | 3.31%
CN1CCN(C2=Nc3cc(F)ccc3Cc3ccccc32)CC1 | 10.2%
CN1CCN(c2ccc(Cl)cc2N)CC1 | 5.42%
CN1CCN(c2ccc(F)cc2N)CC1 | -23.4%
CN1CCN(C2=Cc3ccc(Cl)cc3Sc3ccc(F)cc32)CC1 | 2.54%
CN1CCN(c2nc(-c3ccc(Cl)c(Cl)c3)nc3ccccc23)CC1 | -3.79%
CN1CCN(C2=Cc3ccccc3Sc3cc(F)c(F)cc32)CC1 | 56.3%
COc1ccc(N(CC(=O)Nc2ccc(C(C)C)cc2)S(=O)(=O)c2c(C)noc2C)cc1 | -9.48%
COc1ccccc1NC(=O)CSc1nnc(Cc2ccccc2)o1 | -0.38%
CCC(=O)OC1(Cc2ccc(CC)cc2)CC(C)N(C)CC1C (stereo not drawn) | -0.84%
CCOC(=O)C1(CCOC)CCN(Cc2ccncc2)CC1 | -5.83%
O=C(Oc1c(CN2CCOCC2)cc(Cl)c2cccnc12)c1ccccc1 | 9.08%
Oc1c(CN2CCCCC2)cc(COCc2ccccc2)c2cccnc12 | -6.03%
COc1ccc(CN2CCN(C)CC2)cc1OCc1ccccc1 | 0.01%
Oc1c(CN2CCOCC2)cc(-c2ccccc2)cc1CN1CCOCC1 | 9.41%
Cc1cccc(OCC(=O)Nc2nnc(-c3ccco3)s2)c1 | 5.97%
CCOc1ccc2nc(N3CCCC(C(=O)NCCCN4CCCCC4)C3)sc2c1 (stereo not drawn) | 6.31%
CCN(CC(N)=O)S(=O)(=O)c1ccc(Br)cc1 | 4.08%

Compound | inhibition
N=c1n(CCN2CCCCC2)c2ccccc2n1CC(O)c1cccc(Br)c1 (stereo not drawn) | 2.9%
N=c1n(CCN2CCOCC2)c2ccccc2n1CC(=O)c1ccc(Cl)c(Cl)c1 | 20.6%
N=c1n(CCN2CCCC2)c2ccccc2n1CC(O)c1ccc(Cl)c(Cl)c1 (stereo not drawn) | 27.1%
CCCn1c(=N)n(CC(=O)c2ccc(Cl)c(Cl)c2)c2ccccc21 | -5.11%
CC1=NN(c2nc(C)cc(C)n2)C(=O)C1CCC(C)C (stereo not drawn) | 2.35%
Cc1cc(C)nc(NC(=O)c2cccs2)c1 | -2.29%
Cc1cccc(NS(=O)(=O)c2c(C)nc3scc(C)n3c2=O)c1 | -24.5%
COC(=O)C1CSC(C(=O)OC)N1C(=O)CN1CC(C)OC(C)C1 (stereo not drawn) | -2.04%
O=c1[nH]c(=O)n(C2OC(CO)C(O)C2O)cc1Br (stereo not drawn) | -19.2%
O=c1ccn([C@@H]2O[C@H](CO)[C@@H](O)[C@H]2O)c(=O)[nH]1 | -0.0767%
Cc1cc(C)nc(CCNC(=O)c2cc(COc3c(C)cccc3C)on2)n1 | -3.31%
CC(C)Oc1ccc(C(=O)NCC(=O)OCC(=O)N(C)Cc2cccs2)cc1 | 2.06%
CCn1c(C)cc(C)c(C#N)c1=O | 7.92%
CCCn1c(=N)n(CC(O)COc2cccc(C)c2)c2ccccc21 (stereo not drawn) | 3.8%
COc1ccc(OCC(O)Cn2c(=N)n(CCN3CCCCC3)c3ccccc32)cc1 (stereo not drawn) | 20.8%
N=c1n(CCN2CCCCC2)c2ccccc2n1CC(O)COc1ccccc1 (stereo not drawn) | 28%
CCN(CC)CCn1c(=N)n(CC(O)COc2ccccc2)c2ccccc21 (stereo not drawn) | 15.1%
CCCCn1c(=N)n(CC(O)COc2cccc(C)c2)c2ccccc21 (stereo not drawn) | 9.29%
Cc1ccc(OCC(O)Cn2c(=N)n(CCN3CCOCC3)c3ccccc32)cc1 (stereo not drawn) | 14%
Cc1ccc(SCC(=O)OCC(=O)NCCC2=CCCCC2)cc1 | 9.93%
O=C(O)CNC(=O)C1COc2ccccc2O1 (stereo not drawn) | 8.95%
COCCCn1c(C23CC4CC(CC(C4)C2)C3)n[nH]c1=S | -6.32%
Fc1ccc(CCNCc2ccc(Br)cc2)cc1 | -3.63%
C1N2CN3CN1CN(C2)C3 | -6.24%
O=C(CSc1nnnn1C1CCCC1)N1CCCc2ccccc21 | 11.7%

Compound | inhibition
COc1ccccc1OCCC(=O)OCC(=O)c1[nH]c(C)c(C(C)=O)c1C | 10.1%
O=C(NCN1CCN(c2ccccc2F)CC1)c1ccccc1 | 0.63%
C/C(=N\NC(=O)C1CC1)c1ccc(Cl)c(Cl)c1 | 5.7%
C[n+]1cccc2c(Br)ccc([O-])c21 | 4.86%
NCC(=O)c1cccc2ccc[n+]([O-])c12 | -7.72%
O=C(CSc1n[nH]c(=O)[nH]c1=O)c1ccccc1[N+](=O)[O-] | -3.6%
CCN(Cc1cc2ccccc2[nH]c1=O)C(=O)c1cccnc1 | 1.33%
COc1ccc(C2(CNC(=O)/C=C\c3ccco3)CCCC2)cc1OC | -2.04%
Cc1ccccc1C(=O)NNC(=S)NC(=O)c1ccccc1 | -2%
O=C(COc1ccccc1)NNC(=S)NC(=O)c1ccccc1 | 12.9%
COC(=O)c1ccccc1NC(=S)NC(=O)COc1ccccc1 | 10.9%
CC(C)(C)c1ccc(C(=O)NC(=S)NNC(=O)COc2ccccc2)cc1 | -4.42%
CCc1ccc(NC(=S)Nn2cnnc2)cc1 | 3.78%
CCn1cc(C(=O)c2ccccc2)c2ccccc21 | -2.86%
COc1ccc(/C=C/C(=O)Nc2ccc(-c3nnc4n3CCCCC4)cc2)c(OC)c1 | 5.23%
CC(=O)OC(C(=O)NCc1ccco1)c1ccncc1 (stereo not drawn) | -8.42%
Cc1c(CCOC(=O)CC23CC4CC(CC(C4)C2)C3)sc[n+]1CC(=O)c1ccc(Br)cc1 | -0.11%
Cc1c(CCOC(=O)c2ccccc2)sc[n+]1CC(=O)c1ccc(Br)cc1 | -8.05%
O=C(Nc1nc(-c2cccc([N+](=O)[O-])c2)cs1)c1cccc([N+](=O)[O-])c1C(=O)O | 5.24%
O=C(NC1CCCCCCC1)C1CCN(S(=O)(=O)N2CCCC2)CC1 | 11%
O=C(CSc1nc2ccccc2[nH]1)Nc1ccccc1F | -4.68%
O=C(CSc1nc2ccccc2[nH]1)Nc1ccc(F)cc1 | 0.68%
Cc1ccc(NS(=O)(=O)c2ccc3c(c2)NC(=O)CCS3)c(Br)c1 | 1.1%
